# Key:
# Assay in all cases: DAPPL (digital affinity profiling via proximity ligation, sequencing); 10 mM Tris-HCl pH 7.5, 50 mM NaCl, 1 mM DTT, 4% glycerol, room temperature, 30 min; GST-TFs on glutathione beads, 16-mer random dsDNA library, 0.1% formaldehyde crosslink after washing; high values mean tight binding
# FLI1 = molecular target: T1, FLI1 (Homo sapiens, UniProt Q01543 1-452); details: protein: recombinant; tags: N-terminal GST; dsDNA, one strand shown
# T1 sequence: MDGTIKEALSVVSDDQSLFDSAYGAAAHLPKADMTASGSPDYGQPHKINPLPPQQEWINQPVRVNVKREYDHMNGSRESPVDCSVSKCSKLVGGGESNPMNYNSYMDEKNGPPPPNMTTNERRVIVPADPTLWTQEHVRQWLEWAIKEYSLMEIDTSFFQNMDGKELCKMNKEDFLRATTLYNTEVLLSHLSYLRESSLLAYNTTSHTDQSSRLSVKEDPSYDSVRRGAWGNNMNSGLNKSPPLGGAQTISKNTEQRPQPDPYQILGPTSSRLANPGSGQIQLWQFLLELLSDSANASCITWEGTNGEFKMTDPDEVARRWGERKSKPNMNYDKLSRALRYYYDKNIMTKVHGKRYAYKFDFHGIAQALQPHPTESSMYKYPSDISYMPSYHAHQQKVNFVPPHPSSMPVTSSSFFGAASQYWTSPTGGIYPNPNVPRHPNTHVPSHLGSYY
# Summary of the method: (§1)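 Human transcription factors were made in yeast as GST fusions, captured on glutathione beads and barcoded with DNA. With a tag-only sample included, the pool was incubated with 200 nmole of a random double-stranded 16-mer DNA library in Tris/NaCl/DTT/glycerol buffer at room temperature for 30 min, then crosslinked with 0.1% formaldehyde after washing, ligated by proximity, amplified and sequenced. For binding signal, each hexamer's read frequency for a factor is divided by its frequency for the tag-only sample.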
# ELK1 = molecular target: T2, ELK1 (Homo sapiens, UniProt P19419 1-428); details: protein: recombinant; tags: N-terminal GST; dsDNA, one strand shown
# T2 sequence: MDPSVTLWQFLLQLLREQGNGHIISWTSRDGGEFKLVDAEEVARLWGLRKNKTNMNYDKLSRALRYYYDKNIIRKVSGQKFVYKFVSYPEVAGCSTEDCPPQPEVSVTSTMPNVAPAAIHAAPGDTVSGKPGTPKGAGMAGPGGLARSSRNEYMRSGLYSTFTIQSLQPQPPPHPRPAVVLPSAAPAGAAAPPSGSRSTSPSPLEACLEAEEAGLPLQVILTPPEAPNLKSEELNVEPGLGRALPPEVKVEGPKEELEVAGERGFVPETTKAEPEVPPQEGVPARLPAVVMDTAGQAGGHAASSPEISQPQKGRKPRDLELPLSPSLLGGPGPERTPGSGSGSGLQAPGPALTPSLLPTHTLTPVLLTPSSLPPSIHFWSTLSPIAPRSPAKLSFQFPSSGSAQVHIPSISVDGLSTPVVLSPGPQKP
# Summary of the method: as §1
# GABPA = molecular target: T3, GABPA (Homo sapiens, UniProt Q06546 1-454); details: protein: recombinant; tags: N-terminal GST; dsDNA, one strand shown
# T3 sequence: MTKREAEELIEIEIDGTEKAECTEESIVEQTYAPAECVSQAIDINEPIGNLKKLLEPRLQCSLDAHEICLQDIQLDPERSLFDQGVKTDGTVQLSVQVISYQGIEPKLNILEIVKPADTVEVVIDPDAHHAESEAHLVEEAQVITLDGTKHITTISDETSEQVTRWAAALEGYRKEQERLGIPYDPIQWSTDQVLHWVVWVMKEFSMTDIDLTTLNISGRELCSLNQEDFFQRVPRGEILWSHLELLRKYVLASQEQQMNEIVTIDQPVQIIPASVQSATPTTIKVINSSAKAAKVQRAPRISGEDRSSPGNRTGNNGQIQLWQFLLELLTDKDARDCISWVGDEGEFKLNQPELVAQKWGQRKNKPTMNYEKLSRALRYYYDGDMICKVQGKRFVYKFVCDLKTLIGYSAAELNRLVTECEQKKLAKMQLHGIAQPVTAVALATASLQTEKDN
# Summary of the method: as §1
# ERG = molecular target: T4, ERG (Homo sapiens, UniProt P11308 1-479); details: protein: recombinant; tags: N-terminal GST; dsDNA, one strand shown
# T4 sequence: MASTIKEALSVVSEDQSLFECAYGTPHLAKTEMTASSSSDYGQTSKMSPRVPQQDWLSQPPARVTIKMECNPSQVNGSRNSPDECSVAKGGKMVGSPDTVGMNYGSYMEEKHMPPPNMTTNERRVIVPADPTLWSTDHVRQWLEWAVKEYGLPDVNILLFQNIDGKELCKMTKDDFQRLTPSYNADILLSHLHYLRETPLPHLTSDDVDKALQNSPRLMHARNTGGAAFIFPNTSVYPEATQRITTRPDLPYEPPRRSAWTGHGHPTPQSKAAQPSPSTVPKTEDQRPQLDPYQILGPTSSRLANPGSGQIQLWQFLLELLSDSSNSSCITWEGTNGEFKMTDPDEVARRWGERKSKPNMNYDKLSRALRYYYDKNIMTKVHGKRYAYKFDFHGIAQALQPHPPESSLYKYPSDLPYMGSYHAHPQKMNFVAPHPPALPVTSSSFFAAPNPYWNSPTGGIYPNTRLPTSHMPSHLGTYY
# Summary of the method: as §1
# ELF1 = ELF1 (Homo sapiens, UniProt P32519 1-619); details: protein: recombinant; tags: N-terminal GST; dsDNA, one strand shown
# Sequence of ELF1 (P32519 whole entry): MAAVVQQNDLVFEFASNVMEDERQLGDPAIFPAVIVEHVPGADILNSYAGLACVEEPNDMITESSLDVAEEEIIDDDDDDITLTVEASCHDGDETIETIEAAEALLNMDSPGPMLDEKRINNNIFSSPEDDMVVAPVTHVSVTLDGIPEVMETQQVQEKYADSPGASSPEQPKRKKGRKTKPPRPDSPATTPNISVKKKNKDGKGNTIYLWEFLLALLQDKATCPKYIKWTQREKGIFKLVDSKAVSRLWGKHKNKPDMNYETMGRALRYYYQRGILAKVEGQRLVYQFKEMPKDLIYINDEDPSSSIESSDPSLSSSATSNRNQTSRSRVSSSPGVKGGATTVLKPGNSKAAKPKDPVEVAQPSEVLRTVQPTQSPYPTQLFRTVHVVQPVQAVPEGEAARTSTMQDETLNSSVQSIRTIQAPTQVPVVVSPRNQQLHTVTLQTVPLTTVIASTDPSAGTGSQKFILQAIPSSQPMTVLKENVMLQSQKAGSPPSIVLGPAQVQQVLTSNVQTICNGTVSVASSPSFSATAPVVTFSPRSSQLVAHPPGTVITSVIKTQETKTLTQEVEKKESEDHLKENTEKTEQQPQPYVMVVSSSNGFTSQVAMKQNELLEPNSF
# Summary of the method: as §1
# EHF = molecular target: T5, EHF (Homo sapiens, UniProt Q9NZC4 1-300); details: protein: recombinant; tags: N-terminal GST; dsDNA, one strand shown
# T5 sequence: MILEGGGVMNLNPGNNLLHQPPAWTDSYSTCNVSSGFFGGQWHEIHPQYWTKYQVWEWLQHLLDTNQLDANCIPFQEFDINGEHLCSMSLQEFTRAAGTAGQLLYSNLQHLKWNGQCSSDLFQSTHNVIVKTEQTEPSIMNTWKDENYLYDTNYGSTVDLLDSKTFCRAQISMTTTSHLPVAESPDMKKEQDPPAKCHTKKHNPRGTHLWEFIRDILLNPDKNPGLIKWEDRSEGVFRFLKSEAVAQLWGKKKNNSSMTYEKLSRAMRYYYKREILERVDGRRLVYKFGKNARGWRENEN
# Summary of the method: as §1
# SPI1 = SPI1 (Homo sapiens, UniProt P17947 1-270); details: protein: recombinant; tags: N-terminal GST; dsDNA, one strand shown
# Summary of the method: as §1
# SPIB = SPIB (Homo sapiens, UniProt Q01892 1-262); details: protein: recombinant; tags: N-terminal GST; dsDNA, one strand shown
# Sequence of SPIB (Q01892 whole entry): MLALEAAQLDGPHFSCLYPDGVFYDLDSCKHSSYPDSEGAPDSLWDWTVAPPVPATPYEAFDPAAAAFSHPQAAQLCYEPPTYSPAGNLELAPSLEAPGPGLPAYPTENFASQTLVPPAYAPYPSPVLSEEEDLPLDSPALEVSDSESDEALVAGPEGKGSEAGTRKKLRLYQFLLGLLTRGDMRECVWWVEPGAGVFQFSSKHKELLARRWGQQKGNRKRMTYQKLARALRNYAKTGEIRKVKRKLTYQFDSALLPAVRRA
# Summary of the method: as §1
# ELK3 = molecular target: T6, ELK3 (Homo sapiens, UniProt P41970 1-407); details: protein: recombinant; tags: N-terminal GST; dsDNA, one strand shown
# T6 sequence: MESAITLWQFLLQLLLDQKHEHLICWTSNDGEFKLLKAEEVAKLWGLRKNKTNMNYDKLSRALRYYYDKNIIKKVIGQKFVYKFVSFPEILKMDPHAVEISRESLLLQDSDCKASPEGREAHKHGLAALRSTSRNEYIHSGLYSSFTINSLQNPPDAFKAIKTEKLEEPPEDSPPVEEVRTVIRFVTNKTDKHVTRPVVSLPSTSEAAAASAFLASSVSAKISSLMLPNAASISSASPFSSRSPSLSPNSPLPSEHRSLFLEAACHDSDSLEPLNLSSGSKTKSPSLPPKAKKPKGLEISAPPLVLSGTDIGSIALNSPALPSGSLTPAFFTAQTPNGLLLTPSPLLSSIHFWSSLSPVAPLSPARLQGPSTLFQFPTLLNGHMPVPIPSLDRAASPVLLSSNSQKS
# Summary of the method: as §1
# FEV = molecular target: T7, FEV (Homo sapiens, UniProt Q99581 1-238); details: protein: recombinant; tags: N-terminal GST; dsDNA, one strand shown
# T7 sequence: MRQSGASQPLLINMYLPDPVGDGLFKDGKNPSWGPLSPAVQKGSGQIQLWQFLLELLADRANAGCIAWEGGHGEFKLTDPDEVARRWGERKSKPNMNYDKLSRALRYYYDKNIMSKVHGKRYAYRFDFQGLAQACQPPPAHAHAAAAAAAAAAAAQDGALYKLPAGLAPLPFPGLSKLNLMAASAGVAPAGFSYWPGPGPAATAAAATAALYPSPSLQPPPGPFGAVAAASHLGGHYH
# Summary of the method: as §1
# ETV5 = ETV5 (Homo sapiens, UniProt P41161 1-510); details: protein: recombinant; tags: N-terminal GST; dsDNA, one strand shown
# Sequence of ETV5 (P41161 whole entry): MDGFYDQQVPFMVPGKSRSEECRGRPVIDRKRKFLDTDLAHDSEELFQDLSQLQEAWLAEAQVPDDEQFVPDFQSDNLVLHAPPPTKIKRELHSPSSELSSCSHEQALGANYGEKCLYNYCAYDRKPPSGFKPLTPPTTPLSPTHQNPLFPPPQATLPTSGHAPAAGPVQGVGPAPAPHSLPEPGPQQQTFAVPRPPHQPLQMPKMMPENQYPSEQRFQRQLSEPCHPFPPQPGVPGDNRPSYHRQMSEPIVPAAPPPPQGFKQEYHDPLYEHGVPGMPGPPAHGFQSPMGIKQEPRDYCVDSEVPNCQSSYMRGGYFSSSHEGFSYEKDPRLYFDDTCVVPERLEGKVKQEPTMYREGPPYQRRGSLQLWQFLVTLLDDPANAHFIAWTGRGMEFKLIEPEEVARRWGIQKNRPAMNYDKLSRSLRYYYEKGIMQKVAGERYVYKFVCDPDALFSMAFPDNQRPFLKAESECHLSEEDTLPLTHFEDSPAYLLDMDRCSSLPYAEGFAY
# Summary of the method: as §1
# HSF1 = HSF1 (Homo sapiens, UniProt Q00613 1-529); details: protein: recombinant; tags: N-terminal GST; chain copies: 3; dsDNA, one strand shown
# Sequence of HSF1 (Q00613 whole entry): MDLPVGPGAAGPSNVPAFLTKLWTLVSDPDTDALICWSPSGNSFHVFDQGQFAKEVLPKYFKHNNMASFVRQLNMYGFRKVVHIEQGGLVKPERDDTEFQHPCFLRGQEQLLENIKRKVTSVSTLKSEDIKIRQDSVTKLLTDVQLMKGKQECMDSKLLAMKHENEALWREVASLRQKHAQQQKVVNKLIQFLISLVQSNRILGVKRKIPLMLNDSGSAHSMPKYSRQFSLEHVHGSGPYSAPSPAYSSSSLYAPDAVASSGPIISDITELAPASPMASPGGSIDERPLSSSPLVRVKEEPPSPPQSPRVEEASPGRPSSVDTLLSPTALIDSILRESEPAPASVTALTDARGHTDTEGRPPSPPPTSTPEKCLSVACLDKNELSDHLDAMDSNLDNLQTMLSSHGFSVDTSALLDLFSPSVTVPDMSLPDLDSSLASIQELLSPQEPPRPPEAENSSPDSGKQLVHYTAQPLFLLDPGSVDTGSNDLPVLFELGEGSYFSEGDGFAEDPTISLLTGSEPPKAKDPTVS
# Summary of the method: as §1
# SPIC = molecular target: T8, SPIC (Homo sapiens, UniProt Q8N5J4 1-248); details: protein: recombinant; tags: N-terminal GST; dsDNA, one strand shown
# T8 sequence: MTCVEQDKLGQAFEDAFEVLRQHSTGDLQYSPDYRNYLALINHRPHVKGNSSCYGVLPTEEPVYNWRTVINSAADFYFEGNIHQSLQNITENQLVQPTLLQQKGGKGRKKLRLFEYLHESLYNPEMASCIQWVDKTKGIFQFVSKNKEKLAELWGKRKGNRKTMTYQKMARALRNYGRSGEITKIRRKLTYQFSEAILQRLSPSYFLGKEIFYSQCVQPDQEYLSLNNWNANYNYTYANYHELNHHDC
# Summary of the method: as §1
# ELF4 = ELF4 (Homo sapiens, UniProt Q99607 1-663); details: protein: recombinant; tags: N-terminal GST; dsDNA, one strand shown
# Sequence of ELF4 (Q99607 whole entry): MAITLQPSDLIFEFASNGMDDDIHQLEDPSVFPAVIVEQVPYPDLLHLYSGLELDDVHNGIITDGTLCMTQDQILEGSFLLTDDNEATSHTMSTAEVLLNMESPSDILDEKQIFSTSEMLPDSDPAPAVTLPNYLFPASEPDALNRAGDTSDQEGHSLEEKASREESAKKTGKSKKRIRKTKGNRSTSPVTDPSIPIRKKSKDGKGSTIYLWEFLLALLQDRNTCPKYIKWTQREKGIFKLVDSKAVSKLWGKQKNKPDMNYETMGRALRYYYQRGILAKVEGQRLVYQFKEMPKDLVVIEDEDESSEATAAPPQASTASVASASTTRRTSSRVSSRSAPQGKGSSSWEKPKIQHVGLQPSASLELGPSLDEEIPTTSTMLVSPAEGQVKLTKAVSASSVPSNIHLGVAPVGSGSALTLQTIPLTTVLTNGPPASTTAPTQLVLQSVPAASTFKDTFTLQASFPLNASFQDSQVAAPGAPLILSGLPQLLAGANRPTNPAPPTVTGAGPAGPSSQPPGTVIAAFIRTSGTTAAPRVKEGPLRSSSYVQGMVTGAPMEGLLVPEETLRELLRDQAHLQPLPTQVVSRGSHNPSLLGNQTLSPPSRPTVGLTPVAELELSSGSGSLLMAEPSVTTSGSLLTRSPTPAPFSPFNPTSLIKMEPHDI
# Summary of the method: as §1
# ELK4 = molecular target: T9, ELK4 (Homo sapiens, UniProt P28324-2 1-405); details: protein: recombinant; tags: N-terminal GST; dsDNA, one strand shown
# T9 sequence: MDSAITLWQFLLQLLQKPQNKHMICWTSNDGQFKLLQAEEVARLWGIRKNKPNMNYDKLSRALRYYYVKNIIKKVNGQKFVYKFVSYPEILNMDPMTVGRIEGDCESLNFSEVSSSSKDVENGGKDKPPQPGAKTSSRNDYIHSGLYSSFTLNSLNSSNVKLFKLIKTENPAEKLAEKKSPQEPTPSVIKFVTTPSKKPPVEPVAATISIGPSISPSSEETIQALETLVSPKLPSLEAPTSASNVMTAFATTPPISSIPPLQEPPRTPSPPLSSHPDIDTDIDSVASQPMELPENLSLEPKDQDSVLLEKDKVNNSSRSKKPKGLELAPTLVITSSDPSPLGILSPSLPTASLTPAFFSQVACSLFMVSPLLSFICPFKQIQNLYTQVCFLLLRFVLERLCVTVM
# Summary of the method: as §1
# ETV2 = molecular target: T10, ETV2 (Homo sapiens, UniProt O00321 1-342); details: protein: recombinant; tags: N-terminal GST; dsDNA, one strand shown
# T10 sequence: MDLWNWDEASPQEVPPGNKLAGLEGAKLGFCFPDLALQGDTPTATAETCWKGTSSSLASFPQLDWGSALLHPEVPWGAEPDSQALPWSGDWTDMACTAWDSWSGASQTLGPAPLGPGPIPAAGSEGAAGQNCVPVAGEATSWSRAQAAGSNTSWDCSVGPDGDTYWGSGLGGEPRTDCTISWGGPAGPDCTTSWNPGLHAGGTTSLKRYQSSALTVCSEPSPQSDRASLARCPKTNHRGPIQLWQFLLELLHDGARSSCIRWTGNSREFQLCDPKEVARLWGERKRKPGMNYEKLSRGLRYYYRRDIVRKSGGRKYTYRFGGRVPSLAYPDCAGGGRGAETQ
# Summary of the method: as §1
# ELF3 = molecular target: T11, ELF3 (Homo sapiens, UniProt P78545 1-371); details: protein: recombinant; tags: N-terminal GST; dsDNA, one strand shown
# T11 sequence: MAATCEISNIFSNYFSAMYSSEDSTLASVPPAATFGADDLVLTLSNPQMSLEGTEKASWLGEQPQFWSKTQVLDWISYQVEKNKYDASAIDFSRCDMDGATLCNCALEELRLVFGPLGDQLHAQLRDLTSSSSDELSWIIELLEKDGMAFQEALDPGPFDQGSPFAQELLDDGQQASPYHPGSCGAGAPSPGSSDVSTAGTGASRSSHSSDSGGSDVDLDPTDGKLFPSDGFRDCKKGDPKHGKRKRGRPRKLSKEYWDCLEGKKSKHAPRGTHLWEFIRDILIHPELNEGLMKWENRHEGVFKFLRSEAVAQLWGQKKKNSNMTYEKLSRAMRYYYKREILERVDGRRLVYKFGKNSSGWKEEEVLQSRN
# Summary of the method: as §1
# CRX = CRX (Homo sapiens, UniProt O43186 1-299); details: protein: recombinant; tags: N-terminal GST; dsDNA, one strand shown
# Sequence of CRX (O43186 whole entry): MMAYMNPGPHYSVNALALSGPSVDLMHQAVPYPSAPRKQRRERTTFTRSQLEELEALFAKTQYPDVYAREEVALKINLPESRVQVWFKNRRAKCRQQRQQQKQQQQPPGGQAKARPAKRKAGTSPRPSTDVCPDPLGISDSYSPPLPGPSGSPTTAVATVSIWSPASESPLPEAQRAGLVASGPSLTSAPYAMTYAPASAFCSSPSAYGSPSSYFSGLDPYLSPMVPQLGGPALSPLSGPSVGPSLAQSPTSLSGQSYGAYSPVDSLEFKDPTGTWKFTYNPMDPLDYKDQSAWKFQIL
# Summary of the method: as §1
# ETV1 = ETV1 (Homo sapiens, UniProt P50549 1-477); details: protein: recombinant; tags: N-terminal GST; dsDNA, one strand shown
# Sequence of ETV1 (P50549 whole entry): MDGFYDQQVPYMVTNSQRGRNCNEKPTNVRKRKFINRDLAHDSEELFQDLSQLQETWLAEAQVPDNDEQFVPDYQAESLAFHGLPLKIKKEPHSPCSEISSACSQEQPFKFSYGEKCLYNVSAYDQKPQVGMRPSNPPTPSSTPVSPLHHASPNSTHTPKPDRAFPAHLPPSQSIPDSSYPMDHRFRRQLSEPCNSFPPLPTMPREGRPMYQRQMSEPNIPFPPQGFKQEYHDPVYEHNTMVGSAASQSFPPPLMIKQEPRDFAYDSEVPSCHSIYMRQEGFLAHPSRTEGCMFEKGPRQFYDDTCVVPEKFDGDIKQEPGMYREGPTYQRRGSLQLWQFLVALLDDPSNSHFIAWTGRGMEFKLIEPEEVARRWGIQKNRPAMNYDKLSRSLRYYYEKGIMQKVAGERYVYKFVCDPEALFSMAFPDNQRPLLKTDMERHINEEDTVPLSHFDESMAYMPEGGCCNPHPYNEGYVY
# Summary of the method: as §1
sequence,measurement,setting,value
TTGCGG,binding signal,FLI1,"1.37 fold enrichment (6-mer frequency, TF over GST control)"
same,binding signal,ELK1,"1.14 fold enrichment (6-mer frequency, TF over GST control)"
same,binding signal,GABPA,"1.21 fold enrichment (6-mer frequency, TF over GST control)"
same,binding signal,ERG,"1.28 fold enrichment (6-mer frequency, TF over GST control)"
same,binding signal,ELF1,"1.38 fold enrichment (6-mer frequency, TF over GST control)"
same,binding signal,EHF,"1.3 fold enrichment (6-mer frequency, TF over GST control)"
same,binding signal,SPI1,"1.61 fold enrichment (6-mer frequency, TF over GST control)"
same,binding signal,SPIB,"1.2 fold enrichment (6-mer frequency, TF over GST control)"
same,binding signal,ELK3,"1.26 fold enrichment (6-mer frequency, TF over GST control)"
same,binding signal,FEV,"1.19 fold enrichment (6-mer frequency, TF over GST control)"
same,binding signal,ETV5,"1.36 fold enrichment (6-mer frequency, TF over GST control)"
same,binding signal,HSF1,"1.04 fold enrichment (6-mer frequency, TF over GST control)"
same,binding signal,SPIC,"1.47 fold enrichment (6-mer frequency, TF over GST control)"
same,binding signal,ELF4,"1.3 fold enrichment (6-mer frequency, TF over GST control)"
same,binding signal,ELK4,"1.2 fold enrichment (6-mer frequency, TF over GST control)"
same,binding signal,ETV2,"1.31 fold enrichment (6-mer frequency, TF over GST control)"
same,binding signal,ELF3,"1.42 fold enrichment (6-mer frequency, TF over GST control)"
same,binding signal,CRX,"1.05 fold enrichment (6-mer frequency, TF over GST control)"
same,binding signal,ETV1,"1.27 fold enrichment (6-mer frequency, TF over GST control)"
